# Screening data from PubChem BioAssay.
# SKKanGAS inh – SKKanGAS growth inhibition | S. pyogenes SKKanGAS, kanamycin growth, BacTiter-Glo, 6 h | inhibition, % at 7.5 µM | actives 1.3% (n = 300,000) | AID 1662;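 active = mean replicate score, as percent of positive control median, at least 50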;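 note: strain carries kanamycin resistance gene driven by streptokinase promoter and grows in 40 µg/ml kanamycin; loss of luminescence reflects streptokinase promoter inhibition or plain growth inhibition; 0% = median of DMSO wells and 100% = positive control at its reference dose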
# PfHsp90 set2 – growth inhibition of yeast expressing Plasmodium Hsp90. actives 0.32% (n = 310,000). inhibition, % at 9.4 µM. S. cerevisiae expressing PfHsp90, BacTiter-Glo ATP, 48 h; yeast lacking PDR1 and PDR3 efflux regulators;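 active = every replicate shows inhibition above about 80%, whatever the replicate mean, limit read from the data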;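 note: 0% = DMSO neutral controls and 100% = 20 µM radicicol positive controls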
# tim10-1 inh – inhibits growth of tim10-1 mutant yeast; inhibition, % at 20 µM; AID 463190; S. cerevisiae tim10-1 ts strain growth, BacTiter-Glo, 24 h; actives 2.2% (n = 330,000);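 active = inhibition of at least 40%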;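 note: mutant grown at 25 °C; 0% = DMSO wells with yeast and 100% = wells holding no yeast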
# tim23-1 inh – tim23-1 yeast growth inhibition | S. cerevisiae tim23-1 growth, BacTiter-Glo luminescence, 24 h | inhibition, % at 20 µM | actives 1.3% (n = 330,000) | AID 463212;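 active = growth inhibition of the mutant yeast at or above 50%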;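 note: temperature-sensitive mutant grown at 25 °C; plate controls were DMSO-treated mutant yeast for no effect and medium wells lacking yeast for full effect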
# NALP3 yeast inh – inhibitors of NALP3 inflammasome in yeast; Yeast reconstituted NLRP3/ASC/caspase-1, beta-gal luminescence, 24 h; inhibition, % at 10 µM; actives 0.39% (n = 330,000);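 active = inhibition of 50% or more; inactive = inhibition below 50%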;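 note: plate controls were induced DMSO wells for no effect and uninduced yeast grown without galactose for full effect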
# TIM10 inh – TIM10 yeast growth inhibition; S. cerevisiae TIM10 strain growth, BacTiter-Glo luminescence, 24 h; inhibition, % at 10 µM; actives 1.4% (n = 330,000); AID 463195;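 active = inhibition of 40% or more at the single tested concentration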;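 note: wild-type TIM10 isogenic control strain grown at permissive 25 °C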
# NALP3 yeast conf – confirmation of NALP3 inhibitors in yeast. AID 435006. inhibition, % at 10 µM. actives 81% (n = 1,300). shares compounds with NALP3 yeast inh. yeast expressing human NALP3, luminescence; in the data active = inhibition above about 48%
# Casp1 ASC ctr – counter-screen for NALP3 inhibitors: yeast caspase-1-ASC; shares compounds with NALP3 yeast inh; inhibition, % at 10 µM; AID 488784; yeast expressing Caspase-1-ASC, luminescence counter screen; actives 66% (n = 1,000)
# NALP3 yeast rt – confirmation retest of NALP3 inhibitors in yeast; shares compounds with NALP3 yeast inh; yeast expressing human NALP3, luminescence read-out; inhibition, % at 10 µM; actives 53% (n = 1,000)
# tim10-1 confirm – confirmation of tim10-1 mutant yeast growth inhibitors. shares compounds with tim10-1 inh. S. cerevisiae tim10-1 ts strain growth, BacTiter-Glo, 24 h. inhibition, % at 20 µM. actives 56% (n = 7,400). AID 463213;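 active = inhibition of yeast growth at or above a set limit in either of two repeat tests at 20 µM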;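 note: tim10-1 mutant grown at permissive 25 °C to find synthetic lethal compounds; 0% = DMSO yeast wells and 100% = medium wells without yeast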
# tim10 confirm – confirmation of TIM10 yeast growth inhibitors | inhibition, % at 10 µM | shares compounds with TIM10 inh | actives 63% (n = 4,600) | S. cerevisiae tim10 strain growth, BacTiter-Glo luminescence, 24 h;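 active = inhibition of yeast growth at or above a set limit in either of two replicates at 10 µM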;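 note: this counterscreen used the strain with wild-type TIM10; 0% = yeast with DMSO and 100% = medium wells lacking yeast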
# tim23-1 conf – confirmation of tim23-1 mutant yeast growth inhibitors; shares compounds with tim23-1 inh; S. cerevisiae tim23-1 growth, BacTiter-Glo luminescence, 24 h; inhibition, % at 20 µM; actives 83% (n = 4,400);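 active = inhibition above about 39% in either of two replicate wells at 20 µM, limit read from the data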;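 note: temperature-sensitive tim23-1 mutant grown at 25 °C; 0% = DMSO wells with yeast and 100% = medium wells without yeast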
# Numbers without * were called inactive; nt = no result given. This is a sample that favours compounds with a hit; in the whole collection about 4.6% have one here. Cut-off read from the data, not from the text of the source, unless noted: active = inhibition above about 50%; inactive = the rest.
SMILES,SKKanGAS inh,PfHsp90 set2,tim10-1 inh,tim23-1 inh,NALP3 yeast inh,TIM10 inh,NALP3 yeast conf,Casp1 ASC ctr,NALP3 yeast rt,others
COP(=O)(OC)/C(C=O)=N/Nc1ccc([N+](=O)[O-])cc1,1,7,9,52*,16,10,nt,nt,nt,tim23-1 conf=50*
CCOC(C(=O)OCCCN(CC)CC)(c1ccccc1)c1ccccc1,1,nt,7,5,23,-1,nt,nt,nt,
C[C@]12CCC3C(CC[C@H]4C[C@H](O)CC[C@]34C)C1C[C@@H](O)[C@@H]2O (stereo partly drawn),nt,nt,-6,4,44,-8,nt,nt,nt,
Cc1ccc(CN2CCSc3ccc(C(=O)N4CCC5(CC4)OCCO5)cc32)cc1,1,-5,46*,43,4,5,nt,nt,nt,tim10-1 confirm=3
CCC(=NCc1cccnc1)c1c(O)n(-c2ccc(Cl)cc2)c(=O)[nH]c1=O,-2,3,-2,15,11,10,nt,nt,nt,
O=C(c1ccc2c(c1)ncn2-c1ccc(F)cc1F)N1CCC2(CC1)OCCO2,1,-6,11,17,12,-4,nt,nt,nt,
O=c1oc2ccccc2c(O)c1[C@H]1c2ccc(O)cc2Oc2c1c(=O)oc1ccccc21,-4,-11,53*,57*,79*,69*,85*,87*,78*,tim10-1 confirm=58*;tim10 confirm=59*;tim23-1 conf=48*
CC[C@]12CC[C@H](O)CC1=CCC1C2CC[C@]2(C)C(=O)CCC12 (stereo partly drawn),nt,nt,-16,-60,67*,-21,60*,nt,nt,
O=C(CCC(=O)N1CC2C[C@@H](C1)Cn1c2cccc1=O)NCCc1ccccc1,2,26,6,11,4,4,nt,nt,nt,
C[C@]1(O)CCC2C3CC[C@@H]4CC(=O)CC[C@]4(C)C3CC[C@@]21C (stereo partly drawn),nt,6,-1,27,55*,-12,69*,68*,42,
CN[C@H]1C[C@H]2O[C@@](C)([C@H]1OC)n1c3ccccc3c3c4c(c5c6ccccc6n2c5c31)C(=O)NC4,18,nt,58*,64*,97*,74*,99*,nt,nt,tim10-1 confirm=44*;tim10 confirm=67*;tim23-1 conf=70*
C[C@]12CCC(=O)C[C@H]1CC[C@@H]1[C@@H]2CC[C@]2(C)C(=O)CC[C@@H]12,nt,30,13,29,66*,7,70*,61*,49,
CC(=O)OC1CCC2(C)C(CCC3C2CC(=O)C2(C)C3CC(N3CC3)C2C(C)=O)C1 (stereo not drawn),nt,-6,nt,nt,nt,nt,nt,nt,nt,
Cn1c(O)c(C=NC2CC3CCC2(C)C3(C)C)c(=O)[nH]c1=O (stereo not drawn),nt,-15,26,31,6,11,nt,nt,nt,
CCN1CC2([N+](=O)[O-])CC=C(Cl)C([N+](=O)[O-])(C1)C2 (stereo not drawn),-5,nt,14,12,-4,-10,nt,nt,nt,
CC[C@H](OC(C)=O)C(C[C@H](C)N(C)C)(c1ccccc1)c1ccccc1,nt,nt,12,12,11,10,nt,nt,nt,
CC(C)[C@H]1CC2C3CC=C4C[C@@H](O)CC[C@]4(C)C3CC[C@]2(C)[C@H]1O (stereo partly drawn),nt,nt,2,21,53*,19,56*,nt,nt,
Cc1c2ccncc2c(C)c2c1[nH]c1ccccc12,86*,-5,63*,56*,82*,57*,93*,72*,40,tim10-1 confirm=31;tim10 confirm=70*;tim23-1 conf=62*
O=[N+]([O-])c1cc(F)c(N2CCCC2)cc1Br,9,10,4,14,67*,3,82*,80*,64*,
O=C(CCCOc1ccc(Cl)cc1Cl)N1CCC2(CC1)OCCO2,-1,nt,42*,30,18,24,nt,nt,nt,tim10-1 confirm=33*
O=C(c1ccc2c(c1)N(Cc1ccc(F)cc1)CCS2)N1CCC2(CC1)OCCO2,-5,12,40*,32,9,-3,nt,nt,nt,tim10-1 confirm=10
Cc1cc(OC(=O)CCCNC(=O)OC(C)(C)C)c2c3c(c(=O)oc2c1)CCC3,9,nt,22,4,-15,29,nt,nt,nt,
CCCCC(=O)N/N=C/c1c(O)n(-c2cccc3ccccc23)c(=O)[nH]c1=O,0,17,-11,4,27,-8,nt,nt,nt,
Cn1cccc1C1CCCN1CC(=O)Nc1ccc(C#N)c(Cl)c1 (stereo not drawn),nt,-6,13,11,22,5,nt,nt,nt,
C[C@H]1[C@H](OC(=O)CCC(=O)NCc2ccc(C(=O)O)cc2)O[C@@H]2O[C@@]3(C)CC[C@H]4[C@H](C)CC[C@@H]1C24OO3,-3,-2,43*,21,5,10,nt,nt,nt,tim10-1 confirm=20
SMILES,SKKanGAS inh,PfHsp90 set2,tim10-1 inh,tim23-1 inh,NALP3 yeast inh,TIM10 inh,NALP3 yeast conf,Casp1 ASC ctr,NALP3 yeast rt,others
Nc1ccc2nonc2c1[N+](=O)[O-],-9,25,3,0,20,6,nt,nt,nt,
COc1cccc(C2(O)CCN(CC(=O)Nc3nc(C)cs3)CC2)c1,-14,-18,-2,9,9,-6,nt,nt,nt,
Cc1cc(C=C2C(=O)N(C)C(=S)N(C)C2=O)c(C)n1C1CCCC1,2,-26,47*,41,22,21,nt,nt,nt,tim10-1 confirm=20
COC(=O)C1=C(c2cccc(C#N)c2)C[C@@H]2CC[C@H]1N2C(=O)NCc1cccc2ccccc12,nt,0,13,30,8,9,nt,nt,nt,
CC(C)(C)c1cc(C=C(C#N)C#N)cc(C(C)(C)C)c1O,nt,-2,78*,62*,76*,70*,91*,98*,96*,tim10-1 confirm=82*;tim10 confirm=83*;tim23-1 conf=72*
COc1cc(/C=N/NP(=S)(c2ccccc2)c2ccccc2)ccc1O,7,1,16,19,2,6,nt,nt,nt,
C[C@H]1C[C@@H](C)C(=O)[C@@H]([C@H](O)CC2CC(=O)NC(=O)C2)C1,-2,106*,58*,77*,98*,72*,99*,100*,99*,tim10-1 confirm=23;tim10 confirm=63*;tim23-1 conf=-10
CSc1ncc(/C=C2/C(=O)NC(=O)N(c3ccc(Cl)cc3)C2=O)cn1,nt,16,nt,nt,nt,nt,nt,nt,nt,
CN(C)C(Cc1ccc(C#N)cc1)C(=O)c1ccccc1 (stereo not drawn),4,-14,35,13,8,-7,nt,nt,nt,
